# Measured values reported in PubChem BioAssay.
# Results filed as inconclusive are left out. Some of the results follow. Active and inactive are the calls of the source.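 Rule for the calls, unless noted: active = percent response above a set limit, the screen-wide mean plus 3 SD (cut at about 130% in these data); inactive = the rest.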
# Experiments:
# [1] = yeast TOR pathway RPL19A-GFP modulators, primary screen, cell-based, S. cerevisiae, multiplex flow cytometry (AID 1862; in the data active = percent of DMSO control GFP below about 86%;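 note: lower values mimic rapamycin by blocking the RPL19A rise seen in DMSO cells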); details: S. cerevisiae RPL19A-GFP strain, flow cytometry fluorescence, 3 h; at 10 µM; stronger effect = lower value
# [2] = modulators of MEP2-GFP levels in yeast, primary screen, S. cerevisiae, multiplex flow cytometry (AID 1867;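 active = GFP response, as percent of the DMSO control, above the screen-wide mean plus 3 SD, about 139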;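 note: median GFP channel fluorescence of barcode-gated MEP2-GFP cells measured by flow cytometry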); details: S. cerevisiae MEP2-GFP strain, 3 h, at 10 µM, stronger effect = higher value, 100% means same as DMSO wells
# [3] = modulators of CIT2-GFP expression in yeast, primary screen, S. cerevisiae, GFP fusion, multiplex flow cytometry (AID 1870); details: 3 h, at 10 µM, stronger effect = higher value;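 note: barcoded CIT2-GFP strain pooled with four other GFP strains with rapamycin as positive control; median GFP fluorescence per well over plate mean of DMSO wells so 100% = DMSO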
# [4] = modulators of LAP4-GFP expression in yeast, primary screen, S. cerevisiae, multiplex flow cytometry (AID 1873;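 active = GFP signal, as percent of the solvent control, above the screen mean plus 3 SD, about 149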); details: 3 h, at 10 µM, stronger effect = higher value
# [5] = modulators of AGP1-GFP expression in yeast TOR pathway, primary screen, cell-based, multiplex flow cytometry, S. cerevisiae (AID 1887;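 active = GFP signal above the screen-wide mean plus 3 SD, that is over about 124.5% of the solvent control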;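 note: AGP1-GFP fusion strain of S. cerevisiae within a five-strain barcoded multiplex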); details: 3 h, at 10 µM, stronger effect = higher value
# [6] = RPL19A-GFP modulators, yeast TOR pathway, confirmation, cell-based, S. cerevisiae, flow cytometry, cherry picks, mother/daughter gates (AID 2270;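 active = GFP response below 50% of the DMSO control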); details: S. cerevisiae RPL19A-GFP strain, 3 h, at 10 µM, stronger effect = lower value, 100 = same GFP as DMSO wells
# [7] = LAP4-GFP expression modulators in yeast, confirmation, cell-based, cherry picks, flow cytometry, mother/daughter gates (AID 2271;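 active = GFP response above 150% of the DMSO control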;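 note: ratio of sample to DMSO plate mean so 100% equals DMSO level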); details: S. cerevisiae LAP4-GFP strain, 3 h, at 10 µM, stronger effect = higher value, 100 means same as DMSO control
# [8] = modulators of MEP2-GFP levels in yeast, confirmation, S. cerevisiae, flow cytometry GFP, cherry picks (AID 2272;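 active = GFP response above 150% of the DMSO control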;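 note: ratio of well signal to plate DMSO mean so 100% equals DMSO level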); details: S. cerevisiae MEP2-GFP strain, 3 h, at 10 µM, stronger effect = higher value
# [9] = modulators of CIT2-GFP expression in yeast, confirmation, S. cerevisiae, GFP fusion, cherry picks, mother/daughter gates (AID 2274;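 active = GFP response above 150% of the DMSO level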); details: S. cerevisiae CIT2-GFP strain, flow cytometry, 3 h, at 10 µM, stronger effect = higher value
# [10] = inhibitors of CD8+ T cell-vesicle binding, pilot screen, LFA-1/ICAM-1 modulator project, MLPCN validation set, flow cytometry (AID 2523;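 active = response below a set limit, under 55% cells CD8-positive and vesicle-bound, and CD8 cells' 90th-percentile brightness under 279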;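 for vesicle binding response: mean PE anti-B7-1 fluorescence of CD8+ cells relative to row control; 100% = QL9-loaded vesicles with DMSO vehicle in the same plate row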); details: 2C mouse CD8+ T cells, at 7 µM, stronger effect = lower value; double positive events: measured here: CD8+/vesicle+ event percentage
# [11] = biological target: Regulator of G-protein signaling 16 (Homo sapiens) (UniProt O15492); assay: modulators of RGS–Galpha-o binding, primary screen, biochemical, multiplexed beads, flow cytometry, RGS4/7/8/16/19 (AID 1504); details: multiplexed bead flow cytometry, measured here: RGS16 interaction, at 10 µM;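 note: fluorescently labeled Galpha-o bound to GDP with aluminium fluoride binding biotinylated RGS beads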
# [12] = biological target: Regulator of G-protein signaling 19 (Homo sapiens) (UniProt P49795); assay: as above; details: multiplexed bead flow cytometry, measured here: RGS19 interaction, at 10 µM
# [13] = biological target: Regulator of G-protein signaling 7 (Homo sapiens) (UniProt P49802); assay: as above; details: multiplexed bead flow cytometry, measured here: RGS7 interaction, at 10 µM
# [14] = biological target: Regulator of G-protein signaling 8 (Homo sapiens) (UniProt P57771); assay: as above; details: multiplexed bead flow cytometry, measured here: RGS8 interaction, at 10 µM
# [15] = disruption of biotin probe capture by avidin, counter-screen for RGS protein interaction modulators, biochemical, flow cytometry, bead-based (AID 1783;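 active = inhibition above 50%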;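 note: median green fluorescence of gated singlet beads compared with DMSO control wells; 0% = DMSO wells and 100% = complete loss of bead fluorescence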); details: streptavidin beads, fluorescein-biotin binding; at 10 µM, stronger effect = higher value
# [16] = biological target: Guanine nucleotide-binding protein G(o) subunit alpha (Homo sapiens) (UniProt P09471); assay: RGS8-Galphao binding modulators, confirmation, biochemical, multiplexed bead flow cytometry, single concentration (AID 1836; in the data active = binding response below about 72% or above about 130%; inactive = in between;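 note: Galphao activated as GDP AlF4 complex before binding bead RGS8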); details: bead-based flow cytometry RGS8-Galphao binding, fluorescence; at 10 µM; actives lie on both sides
# [17] = biological target: Guanine nucleotide-binding protein G(o) subunit alpha (Homo sapiens) (UniProt P09471); assay: RGS7-Galphao binding modulators, confirmation, biochemical, multiplexed bead flow cytometry, single concentration (AID 1837; in the data active = response below about 75% or above about 130%; inactive = in between;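 note: fluorescent Galphao activated with GDP and aluminum fluoride binding bead-coupled RGS7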); details: bead-based flow cytometry RGS7-Galphao binding; at 10 µM; actives lie on both sides
# [18] = biological target: Regulator of G-protein signaling 16 (Homo sapiens) + Guanine nucleotide-binding protein G(o) subunit alpha (Homo sapiens) (UniProt O15492+P09471); assay: modulators of RGS16-Galphao protein binding, confirmation, biochemical, single concentration, multiplexed bead flow cytometry (AID 1838; in the data active = response below about 74% or above about 130%; inactive = in between;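 note: Galphao activated as the GDP aluminium fluoride complex binding bead-coupled RGS16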); details: bead-based flow cytometry, at 10 µM, actives lie on both sides
# [19] = biological target: Guanine nucleotide-binding protein G(o) subunit alpha (Homo sapiens) (UniProt P09471); assay: modulators of RGS4-Galphao protein binding, confirmation, biochemical, single concentration, multiplexed bead flow cytometry (AID 1840; in the data active = binding response below about 74% or above about 130%; inactive = in between); details: at 10 µM, actives lie on both sides
# [20] = biological target: Guanine nucleotide-binding protein G(o) subunit alpha (Homo sapiens) + Regulator of G-protein signaling 19 (Homo sapiens) (UniProt P09471+P49795); assay: regulators of RGS19-Galphao binding, confirmation, biochemical, single point, multiplexed bead flow cytometry (AID 1841; in the data active = response below about 50% or above about 160%; inactive = in between;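 note: 100% = no compound control and 0% = blank background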); details: bead-based flow cytometry RGS19-Galphao binding; at 10 µM; actives lie on both sides
# [21] = measured here: daughter cell gate
# [22] = measured here: mother cell gate
# [23] = measured here: daughter cell gate response
# [24] = measured here: mother cell gate response
# Chain of Regulator of G-protein signaling 16 (Homo sapiens) + Guanine nucleotide-binding protein G(o) subunit alpha (Homo sapiens) (O15492 whole entry, looked up): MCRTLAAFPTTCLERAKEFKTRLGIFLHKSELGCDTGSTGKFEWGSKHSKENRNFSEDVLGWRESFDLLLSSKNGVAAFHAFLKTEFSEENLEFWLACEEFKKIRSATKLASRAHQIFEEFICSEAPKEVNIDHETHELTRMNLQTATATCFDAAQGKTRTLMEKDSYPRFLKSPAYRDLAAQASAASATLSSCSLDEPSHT
# Chain of Regulator of G-protein signaling 16 (Homo sapiens) + Guanine nucleotide-binding protein G(o) subunit alpha (Homo sapiens) (P09471 whole entry, looked up): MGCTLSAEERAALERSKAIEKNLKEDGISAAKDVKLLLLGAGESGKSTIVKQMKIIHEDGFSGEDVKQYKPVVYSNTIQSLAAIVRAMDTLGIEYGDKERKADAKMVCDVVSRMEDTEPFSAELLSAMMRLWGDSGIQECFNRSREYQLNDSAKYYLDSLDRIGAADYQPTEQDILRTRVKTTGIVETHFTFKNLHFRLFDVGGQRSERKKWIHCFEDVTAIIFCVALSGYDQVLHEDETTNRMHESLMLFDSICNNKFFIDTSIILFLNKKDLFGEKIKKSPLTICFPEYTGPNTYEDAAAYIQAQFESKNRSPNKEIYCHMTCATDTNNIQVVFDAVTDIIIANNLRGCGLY
# Chain of Guanine nucleotide-binding protein G(o) subunit alpha (Homo sapiens) + Regulator of G-protein signaling 19 (Homo sapiens) (P09471 whole entry, looked up): as above
# Chain of Guanine nucleotide-binding protein G(o) subunit alpha (Homo sapiens) + Regulator of G-protein signaling 19 (Homo sapiens) (P49795 whole entry, looked up): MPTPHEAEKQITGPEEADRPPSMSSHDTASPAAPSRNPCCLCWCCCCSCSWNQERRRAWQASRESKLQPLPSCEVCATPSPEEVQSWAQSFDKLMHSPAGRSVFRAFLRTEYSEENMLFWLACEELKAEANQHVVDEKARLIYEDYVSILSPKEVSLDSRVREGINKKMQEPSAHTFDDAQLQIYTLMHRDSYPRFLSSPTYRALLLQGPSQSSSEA
# Chain of Guanine nucleotide-binding protein G(o) subunit alpha (Homo sapiens) (P09471 whole entry, looked up): as the sequence (P09471 whole entry, looked up) above
structure (smiles),measurement,setting,value
N#C/C(C(N)=O)=c1/ccc2c(c1)N1C3=C(CCCC3)CC3CCCCC31N=2 (stereo unspecified),percent of DMSO control GFP,[1],104% (inactive)
same,GFP response vs DMSO,[2],113% (inactive)
same,percent response of DMSO control,[3],94.5% (inactive)
same,GFP response vs DMSO,[4],170% (active)
same,"GFP response, % of DMSO",[5],105% (inactive)
same,GFP response vs DMSO,[6],92.7% (inactive)
same,GFP response vs DMSO,[6]; [21],88.8%
same,GFP response vs DMSO,[6]; [22],93.3%
same,GFP response relative to DMSO,[7],118% (inactive)
same,GFP response relative to DMSO,[7]; [23],115%
same,GFP response relative to DMSO,[7]; [24],123%
same,GFP response vs DMSO,[8],101% (inactive)
same,"GFP response, % of DMSO",[9],88.9% (inactive)
same,"GFP response, % of DMSO",[9]; [21],85.2%
same,"GFP response, % of DMSO",[9]; [22],89.3%
same,double positive events,[10],59.5%
same,vesicle binding response,[10],108% (inactive)
COc1ccc(-c2noc(-c3ccccc3-c3ccccc3)n2)cc1,percent of DMSO control GFP,[1],91.1% (inactive)
same,GFP response vs DMSO,[2],142% (active)
same,percent response of DMSO control,[3],114% (inactive)
same,GFP response vs DMSO,[4],81.4% (inactive)
same,"GFP response, % of DMSO",[5],86.3% (inactive)
same,GFP response vs DMSO,[6],95.6% (inactive)
same,GFP response vs DMSO,[6]; [21],92.9%
same,GFP response vs DMSO,[6]; [22],96.8%
same,GFP response relative to DMSO,[7],95.7% (inactive)
same,GFP response relative to DMSO,[7]; [23],95.9%
same,GFP response relative to DMSO,[7]; [24],97.3%
same,GFP response vs DMSO,[8],107% (inactive)
same,"GFP response, % of DMSO",[9],97.3% (inactive)
same,"GFP response, % of DMSO",[9]; [21],97.4%
same,"GFP response, % of DMSO",[9]; [22],96.8%
same,double positive events,[10],56.5%
same,vesicle binding response,[10],138% (inactive)
O=C(/C=C/c1ccccc1)c1ccccc1,percent of DMSO control GFP,[1],92.8% (inactive)
same,GFP response vs DMSO,[2],139% (inactive)
same,percent response of DMSO control,[3],96.6% (inactive)
same,GFP response vs DMSO,[4],79.8% (inactive)
same,"GFP response, % of DMSO",[5],87.5% (inactive)
same,GFP response vs DMSO,[6],98% (inactive)
same,GFP response vs DMSO,[6]; [21],100%
same,GFP response vs DMSO,[6]; [22],97.1%
same,GFP response relative to DMSO,[7],97.7% (inactive)
same,GFP response relative to DMSO,[7]; [23],96.5%
same,GFP response relative to DMSO,[7]; [24],94.6%
same,GFP response vs DMSO,[8],104% (inactive)
same,"GFP response, % of DMSO",[9],102% (inactive)
same,"GFP response, % of DMSO",[9]; [21],106%
same,"GFP response, % of DMSO",[9]; [22],99.1%
same,double positive events,[10],68%
same,vesicle binding response,[10],126% (inactive)
CC(=O)Nc1nc(N(C)C)nc(N(C)C)n1,RGS16–Galpha-o binding response,[11],28%
same,RGS19–Galpha-o binding response,[12],162%
same,RGS7–Galpha-o binding response,[13],-0.2%
same,RGS8–Galpha-o binding response,[14],25.1%
same,inhibition,[15],3.9% (inactive)
same,binding response (% of control),[16],100% (inactive)
same,response (percent of control binding),[17],103% (inactive)
same,response (% of control binding),[18],104% (inactive)
same,binding response (% of control),[19],104% (inactive)
same,response (percent of control binding),[20],109% (inactive)
Nc1ccc(C(=O)OCC(=O)NC2CCS(=O)(=O)C2)cc1[N+](=O)[O-] (stereo unspecified),RGS16–Galpha-o binding response,[11],-10.3%
same,RGS19–Galpha-o binding response,[12],179%
same,RGS7–Galpha-o binding response,[13],289%
same,RGS8–Galpha-o binding response,[14],6.98%
same,inhibition,[15],-1.4% (inactive)
same,binding response (% of control),[16],101% (inactive)
same,response (percent of control binding),[17],103% (inactive)
same,response (% of control binding),[18],99.9% (inactive)
same,binding response (% of control),[19],100% (inactive)
same,response (percent of control binding),[20],103% (inactive)
Cc1cc(C)n(CC(O)CN(c2ccccc2)S(=O)(=O)c2ccc3ccccc3c2)n1 (stereo unspecified),RGS16–Galpha-o binding response,[11],-6.51%
same,RGS19–Galpha-o binding response,[12],163%
same,RGS7–Galpha-o binding response,[13],1.45%
same,RGS8–Galpha-o binding response,[14],15%
same,inhibition,[15],1.1% (inactive)
same,binding response (% of control),[16],101% (inactive)
same,response (percent of control binding),[17],104% (inactive)
same,response (% of control binding),[18],103% (inactive)
same,binding response (% of control),[19],104% (inactive)
same,response (percent of control binding),[20],98.9% (inactive)
